Screening results from PubChem.
Compounds with a hit are over-represented: about 3.4% of the library has one in this group of screens.
FBW7 act: activators of human E3 ligase FBW7. Q969H0. AlphaScreen FBW7–phospho-cyclin E peptide binding, activator screen. normalized activity (activation), % at 26.1 µM. 0.13% of 650,000 active; in the data active = normalized activity above about 1.9%;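 also: purified mutant Fbw7 with reduced substrate affinity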
TEAD-YAP inh: TEAD-YAP interaction inhibition; HEK-TIYL cells, TEAD-Gal4/YAP UAS-luciferase luminescence; inhibition, % at 9.12 µM; 1.4% of 640,000 active; AID 1259422; in the data active = inhibition above about 32%
GPR151 activ: human GPR151 activation; AID 1508602; activation, % at 11.2 µM; 1% of 650,000 active; Q8TDV0; PathHunter beta-arrestin GPR151 cells, luminescence; in the data active = activation above about 4.9%
MITF primary: human MITF inhibition, primary screen. inhibition, % at 2.6 µM. 0.91% of 650,000 active. O75030. AlphaScreen MITF homodimerization, bead proximity signal; in the data active = inhibition above about 50%
Target sequence (O75030 whole entry, looked up): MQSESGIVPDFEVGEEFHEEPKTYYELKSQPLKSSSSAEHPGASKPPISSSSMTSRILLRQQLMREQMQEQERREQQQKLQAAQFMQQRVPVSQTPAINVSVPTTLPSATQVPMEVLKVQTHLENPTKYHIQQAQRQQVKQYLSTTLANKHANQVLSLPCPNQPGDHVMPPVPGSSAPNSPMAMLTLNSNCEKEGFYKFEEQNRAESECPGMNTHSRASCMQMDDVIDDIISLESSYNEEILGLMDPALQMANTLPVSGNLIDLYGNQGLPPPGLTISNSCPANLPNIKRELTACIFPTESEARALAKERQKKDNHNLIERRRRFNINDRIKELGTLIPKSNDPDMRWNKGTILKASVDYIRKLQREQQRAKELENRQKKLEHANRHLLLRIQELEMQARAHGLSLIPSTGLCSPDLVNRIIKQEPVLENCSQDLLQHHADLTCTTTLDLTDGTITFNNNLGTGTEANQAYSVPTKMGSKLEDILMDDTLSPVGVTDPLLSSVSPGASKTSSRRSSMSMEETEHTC
Each line names hits and unclear results; the compound was inactive in the other large screens.

CCOC(=O)c1ccc(CN2C(=O)C(=O)c3cc(OC(F)(F)F)ccc32)o1	TEAD-YAP inh 66
COc1cc(CN2CCOCC2)ccc1OCc1ccccc1	none
Cc1ccc(C(=O)O)cc1N1C(=O)c2ccccc2C1=O	none
CCC1=Nc2cc(C(=O)NCCCOC)ccc2Sc2ccccc21	TEAD-YAP inh 57.3
CCOC(=O)c1c(C)oc2c1c1c(c3ccccc32)OCN(C(C)c2ccccc2)C1 (stereo unspecified)	none
C=C(C)CCC(C)N1CCC(Oc2cccc(C(=O)NCCOC)c2)CC1 (stereo unspecified)	none
CCN1C(=O)c2cccc3c(S(=O)(=O)N4CCCCC4)ccc1c23	none
NC1CCN(c2ccnc(NC(=O)Cc3ccc4c(c3)OCO4)c2)CC1	none
Cc1nc2sccn2c1C(=O)N1CCN(c2cccc(C(F)(F)F)c2)CC1	TEAD-YAP inh 57.6
Cc1cccc(N(Cc2ccccc2F)S(C)(=O)=O)c1	none
O=C(/C=C\Nc1ccc2c(c1)OCO2)c1ccccc1	TEAD-YAP inh 73.8
Cc1[nH]cnc1CN1CCCC(C(=O)c2ccc(Oc3ccccc3)cc2)C1 (stereo unspecified)	TEAD-YAP inh 33
COc1ccc(/C=C/CN2CCC(C(=O)Nc3cccc(-c4nnc(C)s4)c3)CC2)cc1	none
Nc1nc(Nc2ccccc2F)nc2ccccc12	TEAD-YAP inh 57
COc1ccc(C(=O)C[n+]2cc(-c3ccc(OC)cc3)n3c2CCCCC3)cc1	TEAD-YAP inh 38
CCc1ccc(OCC(=O)Nc2ccc(NC(=O)c3ccco3)c(OC)c2)cc1	none
COc1ccccc1N1CCN(c2ncc(C(=O)N(C)c3ccc(F)cc3)c3ccccc23)CC1	none
CC(C)n1cnc2c(NCc3nc4ccccc4[nH]3)nc(-c3cccc(N)c3)nc21	TEAD-YAP inh 84
COc1ccc(N2CCN(Cc3cc(OC)c(O)c([N+](=O)[O-])c3)CC2)cc1	MITF primary 72
COc1cc(NC(=O)Cc2nn(C)c(=O)c3ccccc23)ccc1Cl	none (no result: FBW7 act, TEAD-YAP inh, MITF primary)
O=C(c1ncn[nH]1)N1CCN(c2ccc([N+](=O)[O-])c(NCc3ccc(Cl)cc3)c2)CC1	FBW7 act 3.9
CC(CC(=O)Nc1cc([N+](=O)[O-])ccc1F)c1ccccc1 (stereo unspecified)	TEAD-YAP inh 38
O=C(CSc1cn(CCNC(=O)c2ccc(F)cc2)c2ccccc12)NCC1CCCO1 (stereo unspecified)	none
FC(F)(F)c1cc(Nc2nccc(-c3cncc(N4CCOCC4)c3)n2)ccc1Cl	none
CC1=C(C(=O)c2ccccc2)C(c2ccc(Cl)cc2)NC(=O)N1 (stereo unspecified)	none
CCc1ccc(C(=O)/C=C/Nc2ccc(O)cc2)cc1	none
CC(=O)Nc1nc(-c2cc(Cl)ccc2Cl)cs1	none
CCC(C)N1C(=O)S/C(=C/c2cc(C)n(-c3ccccn3)c2C)C1=O (stereo unspecified)	TEAD-YAP inh 41
CCCc1ccc(Oc2c(C(F)(F)F)oc3cc(OC(C)=O)ccc3c2=O)cc1	TEAD-YAP inh 83
O=C(c1ccco1)N1CC[C@H]2[C@H](CCCN2C(=O)CCc2c[nH]c3ccccc23)C1	none
COc1ccc(OC)c(NC(=O)CCc2nnc3ccc(N4CCCCC4)nn23)c1	none
COc1ccc(C(=O)[C@@H]2[C@@H](c3cccs3)C(C#N)(C#N)[C@H]3C=Cc4ccccc4N23)cc1	TEAD-YAP inh 55
COc1ccccc1/C=C/c1nn2c(-c3ccccc3OC)nnc2s1	TEAD-YAP inh 54
CCCCOc1c(Br)cc(C2NC(=O)NC(C)=C2C(=O)OC)cc1OC (stereo unspecified)	TEAD-YAP inh 35
O=[N+]([O-])c1ccccc1OCCN1CCCC1	none
COc1ccc(CNCc2ccccc2Cl)cc1	none
Oc1ccc(/C=N/NC(=S)Nc2cccnc2)c(O)c1O	MITF primary 84.0
Nc1nnc(CC(=O)ON/N=C/c2ccc(-c3ccccc3[N+](=O)[O-])o2)s1	none
CC(=O)Nc1ccccc1N(C)S(=O)(=O)c1ccc(C)cc1	TEAD-YAP inh 51
Oc1c(C=Nc2ccc(I)cc2)sc2ccccc12	none
O=C(CSCC(=O)Nc1ccccc1)N/N=C/c1c(O)ccc2ccccc12	TEAD-YAP inh 73.9
c1ccc(CNc2ncnc3sccc23)cc1	none
C=CCn1c(=NC(=O)c2ccco2)sc2cccc(OC)c21	none
CCOC(=O)N1CCc2c(sc(NC(=O)CCc3ccccc3)c2C#N)C1	TEAD-YAP inh 54
Cn1c(=O)c2c(nc(CN3CCCCC3)n2Cc2ccc(Cl)cc2Cl)n(C)c1=O	none
Cn1c(SCC(=O)Nc2ccc(C(=O)O)cc2)nnc1-c1ccncc1	none
CCC(=O)Oc1ccc(-c2nc(-c3ccccc3)c3ccccn23)cc1	none
COc1cc2nc(CN3CCCCC3)[nH]c(=O)c2cc1OC	none
COc1ccc2nc(C)cc(Nc3ccc(N4CCN(C)CC4)cc3)c2c1	TEAD-YAP inh 77.4
CN(Cc1nc(-c2ccccc2)no1)C(=O)c1cc(CCc2ccccc2)no1	none
CCOc1ccc(OCc2cccc(C(=O)OC)c2)cc1	TEAD-YAP inh 85.1
CN(C)c1ccc(C2NC(=O)c3ccccc3N2)cc1 (stereo unspecified)	TEAD-YAP inh 56
CCOC(=O)c1c(N)sc(NC(=O)c2ccc(C)cc2C)c1C	none
COc1ccc(CC(=O)n2nc(N)c3cc4ccc(OC)cc4nc32)cc1	TEAD-YAP inh 41
COc1cc2nc(Oc3ccccc3)nc(Nc3cc(OC)c(OC)c(OC)c3)c2cc1OC	TEAD-YAP inh 56
Cc1ccc(C2=N/C(=C\c3ccccc3OC(=O)c3ccc(Br)cc3)C(=O)O2)cc1	TEAD-YAP inh 37
Cc1cc(C(=O)COC(=O)c2cccnc2Cl)c(C)n1Cc1cccs1	TEAD-YAP inh 47.0
NC(=O)c1ccc(NC(=O)c2ccccc2F)cc1	none
CCN(CC)C(=O)N1c2ccccc2C=Cc2ccccc21	TEAD-YAP inh 62
Cc1cccc(Nc2ncnc3c2cnn3-c2cccc(C)c2)c1	none
Cc1cc(/C=C2\SC(=Nc3ccccc3)NC2=O)c(C)n1-c1ccccc1	TEAD-YAP inh 53
NC(=O)c1sc2nc3c(cc2c1N)CCCCC3	TEAD-YAP inh 68
Cc1cc(C(=O)COC(=O)c2n[nH]c3ccccc23)c(C)n1Cc1cccs1	TEAD-YAP inh 74.2
CCOc1cccc2c1OC(c1ccc(F)c(F)c1)N1N=C(c3ccc(OC)cc3)CC21 (stereo unspecified)	none
c1ccc(OCCNc2nc(Nc3ccccn3)nc3c2ncn3-c2ccsc2)cc1	none
CC(CNC(=O)c1ccc2c(c1)CC(c1nc3ccc(-c4ccnc(N)n4)cc3[nH]1)CO2)c1ccccc1 (stereo unspecified)	FBW7 act 1.9, TEAD-YAP inh 41
Cn1c2c(c(=O)n(C)c1=O)C(c1ccsc1)C1=C(N2)c2ccccc2C1=O (stereo unspecified)	none
COC(=O)c1ccc2c(c1)C(=O)/C(=C\c1cc(OC)ccc1OC)O2	none
